# The source made the active and inactive calls.
# What was measured:
# [1] = system: PRMT1 (protein arginine N-methyltransferase 1); experiment: small molecules binding arginine methyltransferase PRMT1 – biochemical, small-molecule microarray, 635 nm fluorescence, primary screen (AID 1088); details: higher = more signal;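 also: binding of Prmt1 protein to compounds spotted on small-molecule microarray slides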
# [2] = growth effects on S. cerevisiae YJM789 – YJM789 clinical isolate, OD600, 24 h, basal, primary screen (AID 1089); details: higher = more signal, called active from +8 up or from −8 down;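 also: growth of clinical yeast isolate S. cerevisiae YJM 789 seeded 1000 cells per well; test concentration not given here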
# [3] = S. pombe growth modifiers, basal conditions – strain 972, OD600, 24 h, no modulator, primary screen (AID 1090);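 also: basal condition with compound alone and no growth modifier present; test concentration not given here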; details: S. pombe 972 growth, higher = more signal, called active from +8 up or from −8 down
# [4] = budding yeast growth modifiers under rapamycin – strain BY4716, OD600, 96 h, primary screen (AID 1091); also: test concentration not given here; details: S. cerevisiae BY4716 + rapamycin, higher = more signal, called active from +8 up or from −8 down
# [5] = molecular target: Torsin-1A-interacting protein 2 (Homo sapiens) (UniProt Q8NFQ8); experiment: small molecules binding lysate-expressed LULL1 – cell lysate, human LULL1 lysate, 635/667 nm fluorescence, primary screen (AID 1092); details: small-molecule microarray, hLULL1 lysate binding, 635 nm fluorescence; higher = more signal;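 also: probe is lysate of COS7 cells overexpressing human LULL1; score merges per-feature 667 nm fluorescence with signal-to-noise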
# [6] = optical density change of DRC41 E. coli – strain DRC41, OD650, 24 h, E. coli filamentation project, primary screen (AID 1093);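 also: MC1000 strain lacking acrAB efflux and sulA so SOS filamentation is blocked; test concentration not given here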; details: E. coli DRC41 growth, higher = more signal, called active from +8 up or from −8 down
# [7] = probe aLefty2 binding to arrayed compounds – biochemical, biotinylated probe, 635/667 nm fluorescence, primary screen (AID 1094); details: small-molecule microarray, higher = more signal;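 also: score merges spot fluorescence near 667 nm with spot signal-to-noise ratio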
# [8] = system: Noggin (protein binding on small-molecule microarray); experiment: small molecules binding Noggin protein – biochemical, 635/667 nm fluorescence, primary screen (AID 1095); details: 635 nm fluorescence, higher = more signal;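 also: score merges 667 nm feature fluorescence with signal to noise over triplicate slides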
# [9] = molecular target: Neurogenic locus notch homolog protein 3 (Homo sapiens) (UniProt Q9UM47); experiment: small molecules binding NOTCH3 protein – biochemical, 635/667 nm fluorescence, primary screen (AID 1096); details: small-molecule microarray, 635 nm fluorescence, higher = more signal
# [10] = probe aEGFR binding to arrayed compounds – biochemical, biotinylated probe, 635/667 nm fluorescence, primary screen (AID 1097); details: small-molecule microarray, higher = more signal;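 also: probe is a biotinylated anti-EGFR antibody binding compounds printed on slides; score combines fluorescence near 667 nm and signal to noise of each spot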
# Chain of Torsin-1A-interacting protein 2 (Homo sapiens) (Q8NFQ8 whole entry, looked up): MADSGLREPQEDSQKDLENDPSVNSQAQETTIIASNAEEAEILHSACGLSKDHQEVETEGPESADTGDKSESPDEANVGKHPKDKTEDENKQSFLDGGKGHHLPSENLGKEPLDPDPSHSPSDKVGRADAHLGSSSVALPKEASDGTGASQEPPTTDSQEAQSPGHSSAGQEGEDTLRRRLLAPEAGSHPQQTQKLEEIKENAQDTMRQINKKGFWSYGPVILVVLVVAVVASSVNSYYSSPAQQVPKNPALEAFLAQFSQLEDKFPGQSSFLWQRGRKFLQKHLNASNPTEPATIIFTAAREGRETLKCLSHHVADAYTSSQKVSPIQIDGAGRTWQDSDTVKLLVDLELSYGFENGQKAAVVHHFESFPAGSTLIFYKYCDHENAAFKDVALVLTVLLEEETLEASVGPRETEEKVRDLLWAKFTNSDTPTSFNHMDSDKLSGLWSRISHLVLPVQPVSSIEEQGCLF
# Chain of Neurogenic locus notch homolog protein 3 (Homo sapiens) (Q9UM47 whole entry, looked up): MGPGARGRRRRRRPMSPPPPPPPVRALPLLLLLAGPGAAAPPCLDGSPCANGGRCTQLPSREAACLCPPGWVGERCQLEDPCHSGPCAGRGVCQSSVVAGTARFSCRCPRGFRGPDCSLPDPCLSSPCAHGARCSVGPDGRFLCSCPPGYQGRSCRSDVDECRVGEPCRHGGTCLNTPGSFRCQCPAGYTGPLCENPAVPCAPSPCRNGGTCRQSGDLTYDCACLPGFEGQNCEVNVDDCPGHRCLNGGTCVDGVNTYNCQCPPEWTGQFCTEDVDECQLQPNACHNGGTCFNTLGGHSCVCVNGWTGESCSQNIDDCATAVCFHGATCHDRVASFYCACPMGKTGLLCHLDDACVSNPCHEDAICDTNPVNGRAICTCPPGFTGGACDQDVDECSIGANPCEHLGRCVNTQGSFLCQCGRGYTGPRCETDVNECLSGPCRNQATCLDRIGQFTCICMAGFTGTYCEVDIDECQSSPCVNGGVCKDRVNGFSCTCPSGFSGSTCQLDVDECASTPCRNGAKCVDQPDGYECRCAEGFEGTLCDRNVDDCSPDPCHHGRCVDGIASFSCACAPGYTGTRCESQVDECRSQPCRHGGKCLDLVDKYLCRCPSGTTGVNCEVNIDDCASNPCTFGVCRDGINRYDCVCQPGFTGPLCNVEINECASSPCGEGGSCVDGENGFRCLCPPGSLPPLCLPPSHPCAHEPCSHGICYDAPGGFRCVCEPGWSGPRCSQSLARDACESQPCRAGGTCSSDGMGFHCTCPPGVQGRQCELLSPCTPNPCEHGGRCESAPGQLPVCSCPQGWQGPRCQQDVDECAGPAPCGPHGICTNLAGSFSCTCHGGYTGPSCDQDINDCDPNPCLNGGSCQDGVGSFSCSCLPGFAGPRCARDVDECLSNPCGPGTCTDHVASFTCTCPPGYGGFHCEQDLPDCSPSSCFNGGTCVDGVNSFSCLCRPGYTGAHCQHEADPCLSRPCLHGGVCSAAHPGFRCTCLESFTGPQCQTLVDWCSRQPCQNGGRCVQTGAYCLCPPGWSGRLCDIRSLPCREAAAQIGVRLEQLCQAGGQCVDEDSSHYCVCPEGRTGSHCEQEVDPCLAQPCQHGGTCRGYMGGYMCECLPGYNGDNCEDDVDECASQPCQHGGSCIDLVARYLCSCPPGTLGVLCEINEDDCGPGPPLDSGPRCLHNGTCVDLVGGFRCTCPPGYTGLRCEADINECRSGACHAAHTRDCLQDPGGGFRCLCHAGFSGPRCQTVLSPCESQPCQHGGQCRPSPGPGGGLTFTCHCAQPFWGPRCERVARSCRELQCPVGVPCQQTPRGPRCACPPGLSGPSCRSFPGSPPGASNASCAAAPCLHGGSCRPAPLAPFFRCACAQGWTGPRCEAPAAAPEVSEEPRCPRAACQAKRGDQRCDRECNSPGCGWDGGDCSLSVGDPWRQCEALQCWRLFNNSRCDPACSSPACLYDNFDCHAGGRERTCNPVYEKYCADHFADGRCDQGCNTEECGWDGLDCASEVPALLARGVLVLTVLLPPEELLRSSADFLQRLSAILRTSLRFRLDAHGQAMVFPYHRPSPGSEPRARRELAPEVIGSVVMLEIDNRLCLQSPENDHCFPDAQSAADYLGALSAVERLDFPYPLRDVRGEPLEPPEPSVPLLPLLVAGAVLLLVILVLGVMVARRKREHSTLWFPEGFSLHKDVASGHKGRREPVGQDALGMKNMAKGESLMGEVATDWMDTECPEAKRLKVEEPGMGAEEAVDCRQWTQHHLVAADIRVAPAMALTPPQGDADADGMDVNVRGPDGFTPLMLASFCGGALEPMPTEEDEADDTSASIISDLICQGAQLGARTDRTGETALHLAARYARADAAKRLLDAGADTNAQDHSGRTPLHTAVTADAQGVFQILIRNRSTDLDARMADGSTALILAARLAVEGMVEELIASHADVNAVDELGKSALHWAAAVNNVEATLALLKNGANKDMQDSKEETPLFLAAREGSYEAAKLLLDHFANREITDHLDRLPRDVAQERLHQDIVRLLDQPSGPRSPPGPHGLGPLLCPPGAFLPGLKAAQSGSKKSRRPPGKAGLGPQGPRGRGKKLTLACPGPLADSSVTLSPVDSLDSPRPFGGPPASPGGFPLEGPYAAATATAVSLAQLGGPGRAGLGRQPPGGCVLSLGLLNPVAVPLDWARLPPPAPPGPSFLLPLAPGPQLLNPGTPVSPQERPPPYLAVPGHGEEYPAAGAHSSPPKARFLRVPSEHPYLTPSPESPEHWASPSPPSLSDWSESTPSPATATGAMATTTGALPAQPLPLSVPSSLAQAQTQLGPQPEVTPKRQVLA
SMILES,composite z-score [1],z-score [2],z-score [3],z-score [4],composite z-score [5],z-score [6],composite z-score [7],composite z-score [8],composite z-score [9],composite z-score [10]
O=C1C[C@@](C(=O)NCC(F)(F)F)(c2ccc([N+](=O)[O-])cc2)[C@@H](c2ccc(CO)cc2I)N1C1CCCCC1,1.55,-0.732 (inactive),0.294 (inactive),1.16 (inactive),2.52,-0.426 (inactive),0.0524,0.572,1.09,0.0721
COC(=O)[C@@]1(Cc2ccc(F)cc2)[C@H]2c3cc(C(=O)N(C)C)n(Cc4ccccc4)c3C[C@H]2CN1C(=O)c1ccccc1,0.964,0.428 (inactive),1.49 (inactive),3.85 (inactive),1.73,-0.466 (inactive),0.318,-0.004,1.14,0.0709
O=C1c2ccccc2[C@](Cc2ccccc2I)(C(=O)NCC(F)(F)F)[C@H](c2ccc(CO)cc2)N1Cc1ccccc1Cl,1.53,-0.893 (inactive),-1.09 (inactive),-1.29 (inactive),3,-0.267 (inactive),-0.0283,0.496,0.958,-0.0409
Cc1ccc(S[C@]2(C(=O)O)CC(=O)N(C(C)C)[C@@H]2c2ccc(CO)cc2I)cc1,1.55,-2.31 (inactive),-2.85 (inactive),1.55 (inactive),2.21,3.25 (inactive),0.122,-0.0137,0.271,0.0255
CCCCC(CC)C(O)C1C=CC2C(=O)N(Cc3ccccc3)C(=O)C2N1n1cnnc1 (stereo not given),0.249,-0.279 (inactive),-0.359 (inactive),-0.435 (inactive),0.77,-1.05 (inactive),-0.0238,-0.0141,-0.22,-0.0253
C=C(CCCC)C(=O)CC[C@@H](OC(=O)c1ccccc1-c1ccccc1C(=O)O)c1ccc(OCCO)cc1,1.53,-0.848 (inactive),-1.57 (inactive),-1.2 (inactive),0.259,0.502 (inactive),-0.0272,0.931,0.462,-0.0767
CC(C)OC(=O)C=C1C[C@@H](c2ccccn2)O[C@@H](c2ccccn2)O1,0.875,-0.0723 (inactive),0.228 (inactive),-1.36 (inactive),0.0473,0.0183 (inactive),-0.224,1.25,0.0527,0.0494
CO[C@H]1O[C@H](CO)[C@@H](OC(=O)Nc2ccc(C(F)(F)F)cc2)[C@H](OC(=O)Nc2ccc3c(c2)OCO3)[C@@H]1OC(=O)Nc1ccc2c(c1)OCO2,1.54,2.76 (inactive),0.942 (inactive),10 (active),3.11,2.24 (inactive),-0.0021,0.476,1.08,0.0869
O=C(NCCO)C1=C[C@H](Oc2ccccc2I)[C@@H](O)[C@H](N(Cc2ccco2)C(=O)Cc2ccccc2)C1,-0.0355,0.528 (inactive),0.0689 (inactive),0.279 (inactive),-0.298,-0.546 (inactive),-0.0279,0.535,0.271,-0.0767
COCCOC(=O)N1C(=O)[C@@]2(c3cc(C#CCNC(N)=O)ccc31)[C@H](C(=O)Nc1nc3ccccc3s1)[C@H]1C(=O)O[C@H](c3ccccc3)[C@H](c3ccccc3)N1[C@@H]2c1ccc(OCCO)cc1,1.55,1.18 (inactive),0.409 (inactive),2.79 (inactive),1.61,-0.333 (inactive),0.711,0.88,1.06,-0.0354
CCCCCCc1nc(-c2ccc(OC)nc2)cc2c1[Si](C(C)C)(C(C)C)O[C@H]2c1ccccc1,0.608,0.493 (inactive),0.993 (inactive),-0.226 (inactive),-0.4,-0.995 (inactive),-0.203,0.75,0.783,-0.0674
C=CCNC(=O)[C@H]1[C@@H]2C(=O)O[C@@H](c3ccccc3)[C@@H](c3ccccc3)N2[C@@H](c2ccccc2OCCO)[C@]12C(=O)Nc1ccc(C#CCC(C(=O)OC)C(=O)OC)cc12,1.32,1.93 (inactive),2 (inactive),5.92 (inactive),3.25,0.587 (inactive),0.65,0.897,1.05,0.486
O=C(CS)NCCCCCCNC(=O)[C@@H]1C[C@@H]2C(=O)NCC(=O)N2[C@@H]1c1cccc(OCCO)c1,1.01,0.309 (inactive),0.156 (inactive),0.616 (inactive),3.09,0.456 (inactive),-0.327,-0.07,0.188,-0.0662
COC(=O)[C@@]1(Cc2ccc(F)cc2)[C@H]2c3cc(C(=O)N(C)C)n(Cc4ccc(Cl)c(C(F)(F)F)c4)c3C[C@H]2CN1C(=O)c1ccccc1,1.31,0.44 (inactive),1.29 (inactive),1.69 (inactive),3.62,-0.824 (inactive),0.395,-0.602,1.02,0.231
C=C(C(=O)CC[C@@H](OC(=O)c1cccnc1)c1ccccc1OCCO)C(C)C,1.44,-0.73 (inactive),-0.177 (inactive),0.404 (inactive),-0.263,0.144 (inactive),-0.0666,0.535,0.272,-0.0703
CC(C)C[C@@H]1NC(=O)[C@@H]2C[C@H](C(=O)NCc3ccc(F)cc3)[C@H](c3cccc(OCCO)c3)N2C1=O,1.38,-1.84 (inactive),-0.161 (inactive),-0.425 (inactive),2.14,1.64 (inactive),-0.0674,0.572,0.552,-0.147
COCCOC(=O)N1C(=O)[C@@]2(c3cc(C#CCC(C(=O)OC)C(=O)OC)ccc31)[C@H](C(=O)Nc1nc3ccccc3s1)[C@H]1C(=O)O[C@H](c3ccccc3)[C@H](c3ccccc3)N1[C@@H]2c1ccccc1OCCO,1.56,2.48 (inactive),2.08 (inactive),3.23 (inactive),2.78,0.374 (inactive),-0.0171,0.133,1.11,0.0556
COC(=O)[C@@]1(Cc2ccc(OC)cc2)[C@H]2c3cc(C(=O)N(C)C)n(Cc4ccc(S(C)(=O)=O)cc4)c3C[C@H]2CN1C(=O)c1ccccc1,-0.142,-3.22 (inactive),-0.462 (inactive),-0.154 (inactive),3.4,0.0416 (inactive),-0.264,0.715,1.11,0.0174
C=CCNC(=O)[C@@H]1[C@H]2C(=O)O[C@H](c3ccccc3)[C@H](c3ccccc3)N2[C@H](c2ccc(O)cc2)[C@@]12C(=O)Nc1ccc(C#CCNC(N)=O)cc12,0.575,-0.358 (inactive),0.112 (inactive),1.69 (inactive),2.13,-1.11 (inactive),-0.117,0.385,0.0332,-0.172
NC(=O)N1C(=O)C2C(C1=O)C1C=C(c3ccc(CO)cc3)C2C(c2cccs2)N1Cc1cccc(OC(F)(F)F)c1 (stereo not given),-0.139,-1.7 (inactive),-4.45 (inactive),3.82 (inactive),1.01,-0.528 (inactive),0.181,-0.312,-0.146,0.0089
CCOC(=O)C[C@H]1[C@H](OC(=O)c2ccc(C(=O)c3ccccc3)cc2)[C@@H](NC(=O)CC(C)C)c2cc(OCCCO)ccc2N1C(=O)c1ccc2ccccc2n1,1.48,1.09 (inactive),0.606 (inactive),0.607 (inactive),1.99,0.995 (inactive),0.106,0.693,1.13,-0.0565
CN1C=C(C(=O)OCCS(C)(=O)=O)C(C(=O)OCCS(C)(=O)=O)=CC(c2ccc(CO)cc2)=CC1C1CC1 (stereo not given),0.522,0.243 (inactive),-1.34 (inactive),0.678 (inactive),1.33,0.108 (inactive),-0.22,0.425,0.415,-0.103
O=C1O[C@@H](c2ccccc2)[C@@H](c2ccccc2)N2[C@@H](c3ccccc3OCCO)[C@]3(C(=O)Nc4ccccc43)[C@@H](C(=O)Nc3nc4ccccc4s3)[C@H]12,1.53,1.13 (inactive),-0.205 (inactive),2.85 (inactive),3.22,1.26 (inactive),-0.215,1.53,1.04,0.148
COc1ccc(CCNC(=O)[C@@H]2c3ccccc3C(=O)N(Cc3ccccc3Cl)[C@H]2c2ccc(CO)cc2)cc1,0.533,-0.874 (inactive),-0.96 (inactive),0.35 (inactive),1.65,-0.139 (inactive),-0.0299,-0.215,0.124,0.0121
CCN(CC)c1ccc(N2CC=CC34O[C@@H]5C=CCCOC(=O)C5[C@H]3C(=O)N(CCCCCCO)[C@@H]4C2=O)cc1 (stereo not given in full),-0.171,-2.16 (inactive),-0.431 (inactive),-1.74 (inactive),2.94,2.49 (inactive),-0.192,-0.612,-0.619,-0.0493
COC(=O)[C@@]1(Cc2ccc(OC)cc2)[C@H]2c3cc(C(=O)N(C)C)n(C)c3C[C@H]2CN1C(=O)c1ccccc1,1.4,0.116 (inactive),-0.756 (inactive),9.05 (active),3.73,-1.63 (inactive),0.654,0.727,1.02,0.382
COC(=O)C(CC#Cc1ccc2c(c1)[C@]1(C(=O)N2)[C@H](c2ccc(OCCO)cc2)N2[C@H](c3ccccc3)[C@H](c3ccccc3)OC(=O)[C@H]2[C@@H]1C(=O)Nc1nc2ccccc2s1)C(=O)OC,1.58,2.63 (inactive),2.22 (inactive),3.14 (inactive),2.45,2.13 (inactive),-0.175,1.41,1.09,0.0562
[N-]=[N+]=Nc1ccccc1[C@H]1OC(c2ccc(OCCCO)cc2)=N[C@@]1(CCS(=O)(=O)c1ccccc1)C(=O)NCC(O)CO (stereo not given in full),0.976,-0.733 (inactive),-0.213 (inactive),0.803 (inactive),3.64,-0.168 (inactive),0.207,0.108,0.244,-0.111

# — PubChem BioAssay
